Measured values from PubChem BioAssay.
For part of these data: Results with a measured potency or affinity are listed apart. The source made the active and inactive calls. Unless noted, the rule behind the calls is not given here.

Key:
[1] = antimalarial activity against Dd2 strain (AID 2302;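 active = growth inhibition above 50% at the single 2 µM test dose, taken to imply half-maximal potency below 2 µM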;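 note: 0% = DMSO untreated growth and 100% = chloroquine plus artemisinin killed control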); settings: P. falciparum Dd2 in RBCs, LDH growth readout, 72 h; at 2 µM; hits give high values
[2] = human hepatoma cell viability loss – ATP luminescence, cytotoxicity control for P. falciparum antimalarial project, primary screen (AID 2303;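 active = inhibition above 50%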;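 note: 0% = DMSO wells and 100% = digitonin-killed cells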); settings: HepG2 viability, 24-48 h, at 10 µM, hits give high values
[3] = molecular target: L-lactate dehydrogenase (Plasmodium falciparum (isolate CDC / Honduras)) (UniProt Q27743); experiment: PfLDH activity inhibition – cell lysate, 3D7 strain, counter-screen for P. falciparum growth inhibition project (AID 2304);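 note: 0% = vehicle and 100% = reference inhibitor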; settings: P. falciparum 3D7 crude extract, LDH APAD/NBT absorbance; at 2 µM; hits give high values
[4] = inhibition of 3D7 malaria parasite growth – strain 3D7 (AID 2306);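 note: 0% = DMSO wells and 100% = chloroquine plus artemisinin control wells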; settings: P. falciparum 3D7 erythrocytic growth, LDH absorbance, 72 h; at 2 µM; hits give high values
[5] = molecular target: Calcium-dependent protein kinase 1 (Plasmodium falciparum (isolate 3D7)) (UniProt P62344); experiment: PfCDPK1 kinase inhibitors, biochemical, TCAMS library (AID 1159585; cut-off not given, nearly all actives have IC50 up to about 0.98 µM;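 note: inhibitors leave more ATP so luminescence rises with inhibition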); settings: recombinant PfCDPK1, Kinase-Glo ATP depletion luminescence
[6] = molecular target: Plasmodium falciparum protein kinase 6 (PK6, PF3D7_1337100) (UniProt Q8IDW1); experiment: PfPK6 kinase inhibitors, biochemical, TCAMS library (AID 1159586); settings: recombinant PfPK6, Kinase-Glo ATP depletion luminescence
[7] = molecular target: Protein kinase 7 (PK7), Plasmodium falciparum 3D7 (PF3D7_0213400) (UniProt Q7YTF7); experiment: inhibition of Plasmodium PK7 catalytic activity – biochemical, TCAMS antimalarial set, Kinase-Glo luminescence (AID 1159587); settings: recombinant PfPK7, Kinase-Glo ATP depletion luminescence
[8] = molecular target: Calcium-dependent protein kinase 4 (Plasmodium falciparum (isolate 3D7)) (UniProt Q8IBS5); experiment: PfCDPK4 kinase inhibitors, biochemical, TCAMS library (AID 1159588; cut-off not given, nearly all actives have IC50 up to about 0.91 µM); settings: recombinant PfCDPK4, Kinase-Glo ATP depletion luminescence
Chain of Calcium-dependent protein kinase 4 (Plasmodium falciparum (isolate 3D7)) (Q8IBS5 whole entry, looked up): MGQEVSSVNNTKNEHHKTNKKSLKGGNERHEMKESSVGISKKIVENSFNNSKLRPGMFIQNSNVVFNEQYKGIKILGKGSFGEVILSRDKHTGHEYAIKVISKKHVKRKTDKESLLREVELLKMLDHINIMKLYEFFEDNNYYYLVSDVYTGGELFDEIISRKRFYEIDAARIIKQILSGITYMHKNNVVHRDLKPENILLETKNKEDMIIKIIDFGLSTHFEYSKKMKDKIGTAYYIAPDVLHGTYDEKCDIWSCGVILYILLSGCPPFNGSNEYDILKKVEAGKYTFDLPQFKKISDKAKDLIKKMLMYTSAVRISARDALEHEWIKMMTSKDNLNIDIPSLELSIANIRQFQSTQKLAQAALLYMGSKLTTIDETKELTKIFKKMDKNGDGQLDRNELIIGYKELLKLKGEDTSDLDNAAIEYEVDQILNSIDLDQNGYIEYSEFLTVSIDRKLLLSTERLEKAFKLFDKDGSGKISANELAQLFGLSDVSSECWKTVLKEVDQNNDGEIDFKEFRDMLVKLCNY

Chain of Plasmodium falciparum protein kinase 6 (PK6, PF3D7_1337100) (Q8IDW1 1-305): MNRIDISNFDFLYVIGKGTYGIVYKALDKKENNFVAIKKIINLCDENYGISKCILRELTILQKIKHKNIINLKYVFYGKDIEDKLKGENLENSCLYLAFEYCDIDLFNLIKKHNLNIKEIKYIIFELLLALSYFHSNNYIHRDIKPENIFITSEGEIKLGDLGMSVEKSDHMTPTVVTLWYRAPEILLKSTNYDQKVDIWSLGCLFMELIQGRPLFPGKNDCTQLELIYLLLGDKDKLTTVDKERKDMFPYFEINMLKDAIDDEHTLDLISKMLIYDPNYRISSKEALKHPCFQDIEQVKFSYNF
Chain of Protein kinase 7 (PK7), Plasmodium falciparum 3D7 (PF3D7_0213400) (Q7YTF7 1-343): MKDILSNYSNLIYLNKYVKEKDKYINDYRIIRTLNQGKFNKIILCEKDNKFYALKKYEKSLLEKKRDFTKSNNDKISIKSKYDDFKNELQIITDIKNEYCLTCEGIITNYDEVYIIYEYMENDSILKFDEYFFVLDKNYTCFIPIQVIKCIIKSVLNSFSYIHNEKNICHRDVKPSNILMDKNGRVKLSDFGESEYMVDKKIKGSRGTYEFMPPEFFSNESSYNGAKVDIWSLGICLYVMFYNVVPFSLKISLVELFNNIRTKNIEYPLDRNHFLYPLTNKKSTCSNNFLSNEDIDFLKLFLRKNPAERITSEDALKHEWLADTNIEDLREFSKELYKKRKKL
Chain of L-lactate dehydrogenase (Plasmodium falciparum (isolate CDC / Honduras)) (Q27743 whole entry, looked up): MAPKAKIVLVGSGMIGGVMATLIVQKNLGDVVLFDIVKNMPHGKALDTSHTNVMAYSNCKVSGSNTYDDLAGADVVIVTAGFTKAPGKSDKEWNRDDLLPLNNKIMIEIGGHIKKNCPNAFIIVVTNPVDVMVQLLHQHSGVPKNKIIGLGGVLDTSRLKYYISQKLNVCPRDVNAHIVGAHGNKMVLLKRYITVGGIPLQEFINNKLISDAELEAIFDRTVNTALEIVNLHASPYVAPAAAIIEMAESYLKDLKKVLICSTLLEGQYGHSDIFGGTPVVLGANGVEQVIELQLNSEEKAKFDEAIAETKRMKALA
Chain of Calcium-dependent protein kinase 1 (Plasmodium falciparum (isolate 3D7)) (P62344 whole entry, looked up): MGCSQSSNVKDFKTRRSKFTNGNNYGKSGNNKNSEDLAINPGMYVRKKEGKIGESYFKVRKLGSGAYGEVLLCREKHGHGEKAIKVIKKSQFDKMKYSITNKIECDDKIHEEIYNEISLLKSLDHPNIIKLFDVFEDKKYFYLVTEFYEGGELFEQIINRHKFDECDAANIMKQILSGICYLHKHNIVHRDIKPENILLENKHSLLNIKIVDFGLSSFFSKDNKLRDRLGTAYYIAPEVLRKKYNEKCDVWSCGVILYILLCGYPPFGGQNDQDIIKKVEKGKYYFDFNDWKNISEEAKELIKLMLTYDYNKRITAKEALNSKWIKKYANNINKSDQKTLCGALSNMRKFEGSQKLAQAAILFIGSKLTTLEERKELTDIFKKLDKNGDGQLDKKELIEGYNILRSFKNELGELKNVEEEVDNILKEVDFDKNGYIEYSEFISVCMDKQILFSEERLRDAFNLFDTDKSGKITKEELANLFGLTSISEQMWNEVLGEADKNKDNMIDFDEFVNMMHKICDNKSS

O=C(NCC1CCC(C(=O)NCc2cccc3ccccc23)CC1)c1ccc(O)c(-c2ccc(Cl)c(Cl)c2)c1 (centres undefined)
active: growth inhibition [1] 92% | growth inhibition [4] 100%
inactive: inhibition [2] 0% | inhibition [3] -6% | outcome [5] | outcome [6] | outcome [7] | outcome [8]

O=C(NC1CCC(N2CCC(c3nc4ccccc4s3)CC2)CC1)c1cc2ccccc2[nH]1 (centres undefined)
active: growth inhibition [4] 94%
inactive: growth inhibition [1] 37% | inhibition [2] 23% | inhibition [3] -1% | outcome [5] | outcome [6] | outcome [7] | outcome [8]

Cc1cc(NCCC(=O)NCCOc2ccccc2)nc(NCCc2ccc(F)cc2)n1
active: growth inhibition [4] 97%
inactive: growth inhibition [1] 4% | inhibition [2] 14% | inhibition [3] 2% | outcome [5] | outcome [6] | outcome [7] | outcome [8]
